Results from PubChem BioAssay (NCI).
This is part of a sample that, as a whole, favours compounds with a hit. Of some 83,000 tested, about 20% had one in any assay.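 Percent growth is the endpoint: 0 to 100 indicates growth inhibition (40 means 60% inhibition), 0 means no net growth, and negative values indicate cell death.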 Values without a mark were called inactive. Active and inactive are the calls of the source. The calls were made as follows: active = growth percent below 10; inactive = the rest.

Key:
Experiment in all cases: NCI-60 one-dose screen, 48 h (100 = growth as untreated, 0 = no growth, -100 = all killed)
T-47D breast = details: 10 µM unless noted
BT-549 breast = details: 10 µM unless noted
MDA-MB-435 melanoma = details: 10 µM unless noted
SW-620 colon = details: 10 µM unless noted
MCF7 breast = details: 10 µM unless noted
HCT-116 colon = details: 10 µM unless noted
HCC-2998 colon = details: 10 µM
KM12 colon = details: 10 µM unless noted

| Compound | growth (T-47D breast) | growth (BT-549 breast) | growth (MDA-MB-435 melanoma) | growth (SW-620 colon) | growth (MCF7 breast) | growth (HCT-116 colon) | growth (HCC-2998 colon) | growth (KM12 colon) |
| --- | --- | --- | --- | --- | --- | --- | --- | --- |
| COc1cc(Nc2c(C#N)cnc3cc(OCCCN4CCN(C)CC4)c(OC)cc23)c(Cl)cc1Cl | 59.4% | 85.2% | 31.1% | 37% | 58.3% | 23.3% | 26.9% | 32.9% |
| CC(C)c1ccc(/C=N/Nc2nc3ccccc3s2)cc1 | 78.2% | 99% | 107% | 102% | 76.2% | 89% | 104% | 89% |
| CC1(O)CC(c2nc(-c3ccc4ccc(-c5ccccc5)nc4c3)c3c(N)nccn23)C1 (stereo not given) | 2.62% (active) | 19.5% | 36.3% | 35.4% | 14.5% | 35.3% | 48.7% | 8.69% (active) |
| Cc1cc2c(-c3nc4ccccn4c3NC3CCCCC3)c(O)c(O)cc2c(O)c1-c1c(C)cc2c(-c3nc4ccccn4c3NC3CCCCC3)c(O)c(O)cc2c1O | 11.9% | 30.1% | 27.5% | 28.9% | 43% | 14.2% | 46.2% | 29.6% |
| CCc1nc2cc(F)c(/C=C/C(=O)NO)cc2c(=O)n1CCc1ccccc1 | 2.26% (active) | 28.8% | 23.8% | 9.97% (active) | 12.3% | 5.01% (active) | 37.3% | 25.6% |
| Clc1ccc(C(Cn2ccnc2)OCc2ccsc2Cl)c(Cl)c1 (stereo not given) | 43.5% | 40% | -0.595% (active) | 45.1% | 43.7% | 26.3% | 53.8% | 24.6% |
| CN(N)c1nc2sc3c(c2c(=O)[nH]1)CCCC3 | 76.6% | 91.2% | 97.1% | 101% | 83.4% | 94.9% | 96% | 95.7% |
| CCNC(=O)Nc1nc2ccc(Oc3ccnc(C(=O)NC)c3)cc2s1 | 62.6% | 90.6% | 3.1% (active) | 45.8% | 36.9% | 56% | 71.9% | 33.4% |
| Cc1sc2c(c1C)c(=O)nc1c(-c3nc4ccccc4s3)n[nH]n12 | 85.2% | 101% | 110% | 104% | 79.6% | 90% | 96.3% | 98.7% |
| O=C(NC[C@H](O)CO)c1ccncc1Nc1ccc(I)cc1F | 47.7% | 88% | 35.2% | 17.4% | 49.1% | 9.79% (active) | 2.1% (active) | 16.6% |
| CNC(=O)c1cc(Oc2ccc(NC(=O)Nc3ccc(Cl)c(C(F)(F)F)c3)c(F)c2)ccn1 | -34.5% (active) | -31.3% (active) | -57% (active) | -8.01% (active) | -26.6% (active) | -37.3% (active) | -80.8% (active) | -32.3% (active) |
| Cc1cc(O)c2c(c1)C1OC(=O)CCCCCN1C1=C2C(=O)c2cccc(OC3CC(O)C(O)C(C)O3)c2C1=O (stereo not given) | 85.6% | 83.6% | 13.1% | 99.9% | 17.7% | 24.5% | 73% | 83.4% |
| C[C@@H](Nc1cc(F)cc(F)c1)c1cc(C(=O)N(C)C)cc2c(=O)cc(N3CCOCC3)oc12 | -12.4% (active) | 34.2% | 64.8% | 60.5% | 25.2% | 55.8% | 55.3% | 66.5% |
| Cc1ccc(N=C2CSc3nnc(-c4csc5c4CCCC5)n3N2)cc1 | 48.2% | 31.3% | -25.1% (active) | 29.9% | 21.4% | 13.9% | 30.3% | 24% |
| CO[C@@H](C(=O)N1Cc2[nH]nc(NC(=O)c3ccc(N4CCN(C)CC4)cc3)c2C1)c1ccccc1 | -16.3% (active) | -10.8% (active) | 19.5% | 21.5% | 17.7% | -35.7% (active) | 26.4% | -28.7% (active) |
| COc1cc(CCc2cc(NC(=O)c3ccc(N4C[C@@H](C)N[C@@H](C)C4)cc3)n[nH]2)cc(OC)c1 | 63.7% | 43.8% | 28.4% | 28.7% | 19.9% | 25.6% | 56.3% | 3.18% (active) |
| C#Cc1cccc(Nc2ncnc3cc(OCCOC)c(OCCOC)cc23)c1 | 30.9% | 68.6% | 74.7% | 74.6% | 88.3% | 54.1% | 94.8% | 77.8% |
| Cc1ccc(C(=O)Nc2ccc(CN3CCN(C)CC3)c(C(F)(F)F)c2)cc1C#Cc1cnc2cccnn12 | -70.9% (active) | -97.7% (active) | -98.2% (active) | -87.6% (active) | -74.1% (active) | -85.3% (active) | -91.8% (active) | -91.3% (active) |
| CC(C)(C)CC(C)(C)Nc1c(-c2c(O)c3ccccc3oc2=O)nc2c(Cl)cc(C(F)(F)F)cn12 | 95.3% | 78.7% | 103% | 102% | 107% | 70.4% | 107% | 103% |
| N#CC1(C#N)C(c2cccs2)NC(c2cccs2)C1(C#N)C#N (stereo not given) | 91% | 101% | 107% | 108% | 90.3% | 97.6% | 100% | 100% |
| CCCCCCCC(=O)SCC/C=C/[C@@H]1CC(=O)NCc2cccc(n2)C2=N[C@@](C)(CS2)C(=O)N[C@@H](C(C)C)C(=O)O1 | -14.1% (active) | 32% | -9.48% (active) | 3.63% (active) | 15.5% | -27.7% (active) | -73.4% (active) | 3.74% (active) |
| COc1cc(F)c(F)c(Nc2ccc(I)cc2F)c1NS(=O)(=O)C1(C[C@H](O)CO)CC1 | 22.6% | 62.1% | 24.3% | 19.3% | 61.5% | 11.2% | -23.6% (active) | 24.2% |
| C/C(=C(/c1ccc(Cl)cc1)c1ccc(OCCN2CCCC2)cc1)c1ccccc1 | 72.4% | 73.4% | 55.1% | 51.4% | 33.8% | 47.4% | 84.7% | 25.6% |
| COc1ccc2c(CCC(c3ccccc3)c3ccccc3)c3[n+](cc2c1OC)CCc1cc2c(cc1-3)OCO2 | 5.67% (active) | -29.1% (active) | -72% (active) | 11.5% | 9.86% (active) | 6.81% (active) | -13.7% (active) | -76.7% (active) |
| C=CCC(=O)N[C@H](/C=C/C(=O)O)Cc1ccc(-c2cc(Cl)cc(Cl)c2)cc1 | 81% | 92% | 103% | 104% | 92.7% | 82.5% | 101% | 98.5% |
| Cc1cc([C@@H](C)Nc2ccccc2C(=O)O)c2nc(N3CCOCC3)cc(=O)n2c1 | -27.6% (active) | 22.3% | 58% | 35% | 16.4% | 23% | 60.1% | 57% |
| CC(CCCC(=O)O)c1ccoc1 (stereo not given) | 89.6% | 108% | 107% | 110% | 94.1% | 101% | 96.7% | 98.7% |
| COc1cc(NCCCN)c2ncccc2c1 | 91.9% | 74.9% | 83.8% | 79.1% | 90.1% | 60.4% | 83.5% | 68.2% |
| CCc1nc(C(N)=O)c(Nc2ccc(N3CCC(N4CCN(C)CC4)CC3)c(OC)c2)nc1NC1CCOCC1 | 65.1% | 19.9% | 52.3% | 3.96% (active) | 25.6% | 5.33% (active) | 61.4% | 13.8% |
| [2H]C1([2H])[C@H](C)O[C@H](C)C([2H])([2H])N1c1ccc(NC(=O)c2cccc(-c3ccc(OC(F)(F)F)cc3)c2C)cn1 | 41.7% | 63.9% | 73.4% | 90% | 66.8% | 56.9% | 82.4% | 73.2% |
